Test results as given in PubChem BioAssay AID493170 (National Center for Advancing Translational Sciences (NCATS), 2011).
Results filed as inconclusive are left out. Entries that show only a call come without a potency. Active and inactive are the calls of the source. Calls come from the whole dose curve; as a rule, active = well fitted inhibition curve with a large enough effect; inconclusive = small, poorly fitted or top-dose-only effect, or effect the other way; inactive = flat fitted curve, though single readings scatter.

biological target: Ubiquitin carboxyl-terminal hydrolase 2 (Homo sapiens) (UniProt O75604); test: Ub-rhodamine 110 based assay for inhibitors Ubiquitin-specific Protease USP2a; conditions: USP2a Ub-rhodamine110 cleavage, fluorescence; series mostly up to 38.3 µM; note: nearly all actives have a fitted effect of over 50% in size
How it was run: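 Kinetic fluorescence (485/531 nm) read each minute over 7 min after adding Ub-Rhod110 (150 nM final) to USP2a (5 nM final). The enzyme had 30 min RT exposure to compounds beforehand in Tris pH 8.0 buffer with CaCl2, CHAPS and beta-ME.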
Potency is the fitted concentration of half-maximal effect.

Chain of Ubiquitin carboxyl-terminal hydrolase 2 (Homo sapiens) (O75604 whole entry, looked up): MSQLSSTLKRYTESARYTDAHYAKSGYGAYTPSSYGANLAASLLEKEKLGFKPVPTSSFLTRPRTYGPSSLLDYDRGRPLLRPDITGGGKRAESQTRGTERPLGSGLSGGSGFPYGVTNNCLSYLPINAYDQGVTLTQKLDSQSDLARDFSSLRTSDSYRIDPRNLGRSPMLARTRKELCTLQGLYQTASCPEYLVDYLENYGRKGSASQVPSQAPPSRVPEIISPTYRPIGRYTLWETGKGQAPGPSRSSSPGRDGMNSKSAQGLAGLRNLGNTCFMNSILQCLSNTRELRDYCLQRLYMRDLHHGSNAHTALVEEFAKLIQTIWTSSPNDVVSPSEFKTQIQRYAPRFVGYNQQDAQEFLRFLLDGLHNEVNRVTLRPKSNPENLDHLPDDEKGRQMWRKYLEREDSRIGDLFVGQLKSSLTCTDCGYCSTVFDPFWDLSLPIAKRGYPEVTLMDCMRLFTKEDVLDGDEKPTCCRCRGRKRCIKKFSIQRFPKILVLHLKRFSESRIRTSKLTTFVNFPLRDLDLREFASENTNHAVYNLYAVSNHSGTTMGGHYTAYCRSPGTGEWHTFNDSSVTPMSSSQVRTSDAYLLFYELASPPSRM

Structure (SMILES)	Potency
Cc1nn(C)cc1CNC(=O)c1ccc(Br)o1	inactive
O=C(Nc1ccccc1)c1cc(Cl)nc2ccccc12	inactive
O=C(N/N=C/c1ccc(-c2ccc(Cl)c(C(=O)O)c2)o1)c1cc2c(ccc3ccccc32)o1	10 µM (active)
N#C/C(=C(/O)CSc1nnc(Cc2cccs2)n1C1CCCCC1)c1nc2ccccc2[nH]1	7.08 µM (active)
CCCn1c(N2CCN(Cc3cccc(C)c3)CC2)nc2c1c(=O)[nH]c(=O)n2C	inactive
CC(=O)Nc1ccc(NC(=O)[C@@H](NC(=O)c2cccc(C)c2)C(C)C)cc1	inactive
FC(F)(F)C1=Nc2cccc3cccc(c23)N1	inactive
COc1cccc(-n2c(SCc3cc(=O)oc4cc(O)c(O)cc34)nc3ccccc3c2=O)c1	1.58 µM (active)
O=C(Nc1ccncc1)c1ccc(S(=O)(=O)Nc2ccccc2)cc1	inactive
CCC(C)(C(=O)NC1CCCCC1)N(C(=O)C1CCC(=O)N1)c1ccccc1 (centres undefined)	inactive
O=C(CCCN1C(=O)c2ccccc2C1=O)NC1=NCCS1	inactive
CCCCC1NC(C(=O)O)CS1 (centres undefined)	inactive
CCC(CO)Oc1cc(NCc2cccc(C)c2)c2ncn(C(C)C)c2c1 (centres undefined)	inactive
O=C1COc2ccc(C(=O)COC(=O)/C=C/c3ccc(Br)o3)cc2N1	2.24 µM (active)
CCOC(=O)C(=O)Nc1nc(-c2ccc3c(c2)CCN3C(=O)C2CC2)c(C)s1	inactive
CC1(C)CC(=O)C2=C(C1)Oc1ncn(CCCO)c(=N)c1C2c1ccccc1 (centres undefined)	inactive
CC(=O)Nc1cc[n+](CC(=O)c2ccc(Cl)cc2)cc1	inactive
COc1ccc(/C=C2\SC(=O)N(CCC(=O)Nc3ccc(S(=O)(=O)Nc4nccs4)cc3)C2=O)cc1	10 µM (active)
CC(C)N(C(=O)c1sc2cc([N+](=O)[O-])ccc2c1Cl)C(C)C	inactive
CCOc1ccc2nc(NC(=O)Nc3ccccc3)sc2c1	inactive

Structure (SMILES)	Potency
CC(=O)c1ccc(NC(=O)CC(NCCC2=CCCCC2)C(=O)O)cc1 (centres undefined)	inactive
Cc1cc(-c2csc(NC(=O)c3ccc(=O)[nH]c3)n2)c(C)n1Cc1ccccc1	12.6 µM (active)
O=S(=O)(c1ccccc1)N(CC1CO1)c1cc(Cl)ccc1Cl (centres undefined)	inactive
C#CCOCCOCCOCCNc1nc(N2CCN(C(=O)CCCCCCCCCCNC(=O)[C@@H](CCC(=O)O)n3cc(CCCCCN)nn3)CC2)nc(N2CCN(C(=O)CCCCCCCCCCNC(=O)[C@H]([C@@H](C)CC)n3cc(CCCCCN)nn3)CC2)n1	inactive
Oc1c(Cl)cc(Cl)c(Cl)c1Cc1c(O)c(Cl)cc(Cl)c1Cl	3.16 µM (active)
Cc1cc(-c2nnc3n2N=C(c2ccc(-c4ccccc4)cc2)CS3)n[nH]1	11.2 µM (active)
COc1ccc(NC(=O)c2cc(-c3ccco3)nc3ccccc23)cc1S(=O)(=O)N1CCOCC1	4.47 µM (active)
O=C(c1ccc([N+](=O)[O-])cc1)N(Cc1ccc(Cl)cc1)N1C(=O)CCCC1=O	inactive
CN=c1scc(-c2ccccc2F)n1/N=C/c1ccc(O)c(O)c1O	7.08 µM (active)
CCOC(=O)c1c(C)[nH]c(C(=O)COC(=O)CSC)c1C	inactive
Cc1cccc(NC(=O)NCc2ccc3c(c2)cc(C)n3C)c1	inactive
COc1cc(/C=C/[N+](=O)[O-])ccc1OCc1cccc(C(=O)O)c1	inactive
COc1ccc(/C=N/NC(=O)c2nn(-c3ccccc3)c(=O)c3c(N)scc23)cc1	10 µM (active)
Cc1ccc(C(=O)N/C(=C/c2cccs2)C(=O)NCc2ccco2)cc1	inactive
CC(=O)c1c(N2CCCC2)[nH]c(-c2ccccc2)nc1=S	inactive
Cc1ccc2oc(=O)c3cnn(CC(=O)NCCCOC(C)C)c3c2c1	inactive
COCc1cc(C)nc(OCC(=O)N/N=C\c2cc(C)n(-c3cccc(C(F)(F)F)c3)c2C)c1C#N	inactive
Cc1noc(C)c1NC(=O)Nc1ccc2c(c1)C(=O)N([C@H](C)CO)C[C@H](C)[C@@H](CN(C)S(=O)(=O)c1ccccc1)O2	inactive
Cc1cc(SCC(=O)Nc2ccccc2)nc(C)n1	inactive
